Consider 32 molecules from PubChem BioAssay (Tox21).

Where “and” joins values, the source holds several entries; their conditions need not be identical. Identical values can stand only once. Results filed as inconclusive are left out. Unmarked numbers belong to inactive results. Calls of active or inactive are those of the source. Calls come from the whole dose curve; as a rule, active = well fitted curve in the direction sought with a large enough effect in the repeat runs; inconclusive = weak or mixed curves; inactive = no such curve, though single readings can be large; an effect the other way counts as inactive or inconclusive.

For assay [1], the target named is Cytochrome P450 2D6 (Homo sapiens) (UniProt P10635). Briefly: Cytochrome P450 Family 2 Subfamily D Member 6 (CYP2D6) small molecule antagonists: luciferase reporter qHTS assay (AID 1671196). For activity change, negative = inhibition: series mostly up to about 120 µM. Note: nearly all actives have a fitted effect of over 50% in size. Note: potency is the fitted concentration of half-maximal effect. The gist of the method:
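CYP2D6 enzyme–substrate mix was held with compound for 10 min at room temperature, then NADPH regeneration solution was added and the reaction ran 1 h at room temperature. Luciferin product was detected by luminescence after 20 min with detection reagent.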

Assay [2] deals with Cytochrome P450 2C19 (Homo sapiens) (UniProt P33261). Briefly: Cytochrome P450 Family 2 Subfamily C Member 19 (CYP2C19) small molecule antagonists: luciferase reporter qHTS assay (AID 1671197). For activity change, negative = inhibition: series mostly up to about 120 µM. Note: nearly all actives have a fitted effect of over 65% in size. Note: potency is the fitted concentration of half-maximal effect. The gist of the method: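 Enzyme-substrate mix with proluciferin substrate (P450-Glo CYP2C19 system) preincubated with compounds 10 min at room temperature; NADPH regeneration solution added, 37C for 1 h; detection reagent stops reaction, luminescence read after 20 min. Ketoconazole positive control.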
Cytochrome P450 2C19 (Homo sapiens), sequence (P33261 whole entry, looked up): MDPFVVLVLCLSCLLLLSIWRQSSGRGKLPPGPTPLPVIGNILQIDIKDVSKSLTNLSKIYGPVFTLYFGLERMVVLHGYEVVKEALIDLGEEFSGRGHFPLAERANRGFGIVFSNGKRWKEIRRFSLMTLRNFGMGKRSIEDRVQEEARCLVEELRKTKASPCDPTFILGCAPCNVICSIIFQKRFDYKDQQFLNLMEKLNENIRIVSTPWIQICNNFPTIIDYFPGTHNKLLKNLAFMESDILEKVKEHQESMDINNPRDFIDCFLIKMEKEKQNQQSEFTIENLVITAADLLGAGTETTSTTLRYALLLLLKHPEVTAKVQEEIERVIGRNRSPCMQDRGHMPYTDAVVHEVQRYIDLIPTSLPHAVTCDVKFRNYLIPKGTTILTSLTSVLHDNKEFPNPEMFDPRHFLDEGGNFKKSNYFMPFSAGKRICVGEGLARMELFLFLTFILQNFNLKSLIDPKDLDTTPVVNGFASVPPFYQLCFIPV

In assay [3] the target is Cytochrome P450 2C9 (Homo sapiens) (UniProt P11712). Description: Cytochrome P450 Family 2 Subfamily C Member 9 (CYP2C9) small molecule antagonists: luciferase reporter qHTS assay (AID 1671198). For activity change, negative = inhibition: series mostly up to about 120 µM. Note: nearly all actives have a fitted effect of over 50% in size. Note: potency is the fitted concentration of half-maximal effect. Put shortly:
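CYP2C9 activity was measured with a P450-Glo proluciferin substrate. Enzyme–substrate mix was held with compound for 10 min at room temperature, then NADPH regeneration solution was added for 1 h at 37C. Luciferin product was read as luminescence.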

Assay [4] addresses Cytochrome P450 1A2 (Homo sapiens) (UniProt P05177). Briefly: Cytochrome P450 Family 1 Subfamily A Member 2 (CYP1A2) small molecule antagonists: luciferase reporter qHTS assay (AID 1671199). For activity change, negative = inhibition: series mostly up to about 120 µM. Note: nearly all actives have a fitted effect of over 50% in size. Note: potency is the fitted concentration of half-maximal effect. The gist of the method:
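Human CYP1A2 activity measured with a P450-Glo proluciferin substrate; compounds in DMSO preincubated 10 min at room temperature with enzyme-substrate mix, then NADPH regeneration system added for 1 h. Luciferin detection reagent, 20 min, luminescence read.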

Assay [5] concerns the target Voltage-gated inwardly rectifying potassium channel KCNH2 (Homo sapiens) (UniProt Q12809). Description: Human Ether-a-go-go-Related Gene (hERG) channel small molecule antagonists: fluorescence cell-based qHTS assay (AID 1671200).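 Note: hERG-expressing U2OS cells given a thallium stimulus after FluxOR II dye loading; series mostly up to about 77 µM; nearly all actives have a fitted effect of over 50% in size.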 Put shortly:
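hERG-U2OS cells plated overnight at 37 C, loaded with FluxOR II dye 1 h at RT in dark; after 10 min, thallium stimulus added. Fluorescence (480/540 nm) read kinetically for 2 min at 1 s intervals.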

Assay [6] has as its target Cytochrome P450 3A4 (Homo sapiens) (UniProt P08684). Description: Cytochrome P450 Family 3 Subfamily A Member 4 (CYP3A4) small molecule antagonists: luciferase reporter qHTS assay (AID 1671201). Put shortly: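 P450-Glo CYP3A4 luminescent assay: compounds preincubated 10 min at room temperature with enzyme and proluciferin substrate, NADPH regeneration added, 1 h room-temperature reaction, stopped with luciferin detection reagent; luminescence read after 20 min. Ketoconazole positive control.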
% is set by controls: 0 for no effect and ±100 for the full control effect.

Cytochrome P450 2C9 (Homo sapiens), sequence (P11712 whole entry, looked up): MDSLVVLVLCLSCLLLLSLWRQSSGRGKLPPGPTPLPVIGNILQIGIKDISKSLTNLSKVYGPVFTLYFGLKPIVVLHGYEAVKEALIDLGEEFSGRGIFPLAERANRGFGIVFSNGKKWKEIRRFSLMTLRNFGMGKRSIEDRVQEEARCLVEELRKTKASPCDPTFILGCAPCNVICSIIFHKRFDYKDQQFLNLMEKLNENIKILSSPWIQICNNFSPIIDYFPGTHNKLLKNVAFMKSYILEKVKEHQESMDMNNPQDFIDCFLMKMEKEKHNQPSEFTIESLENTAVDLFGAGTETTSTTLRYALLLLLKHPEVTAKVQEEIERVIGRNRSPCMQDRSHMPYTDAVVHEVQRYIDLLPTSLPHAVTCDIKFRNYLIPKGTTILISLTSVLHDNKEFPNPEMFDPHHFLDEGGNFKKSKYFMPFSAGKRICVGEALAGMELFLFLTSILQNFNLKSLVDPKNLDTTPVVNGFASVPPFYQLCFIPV
Cytochrome P450 3A4 (Homo sapiens), sequence (P08684 whole entry, looked up): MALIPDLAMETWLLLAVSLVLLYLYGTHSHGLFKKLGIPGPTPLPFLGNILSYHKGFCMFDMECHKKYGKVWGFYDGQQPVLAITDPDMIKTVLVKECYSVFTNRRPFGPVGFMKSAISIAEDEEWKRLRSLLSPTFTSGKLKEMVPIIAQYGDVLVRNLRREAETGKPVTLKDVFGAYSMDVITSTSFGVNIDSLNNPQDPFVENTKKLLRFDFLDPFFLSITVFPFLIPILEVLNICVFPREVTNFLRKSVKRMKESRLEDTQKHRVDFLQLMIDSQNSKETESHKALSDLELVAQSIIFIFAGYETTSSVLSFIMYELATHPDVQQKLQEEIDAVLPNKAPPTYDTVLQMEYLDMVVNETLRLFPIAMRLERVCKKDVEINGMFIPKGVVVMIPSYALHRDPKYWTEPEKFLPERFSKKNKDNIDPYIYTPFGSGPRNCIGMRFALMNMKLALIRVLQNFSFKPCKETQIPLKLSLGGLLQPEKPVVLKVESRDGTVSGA
Cytochrome P450 1A2 (Homo sapiens), sequence (P05177 whole entry, looked up): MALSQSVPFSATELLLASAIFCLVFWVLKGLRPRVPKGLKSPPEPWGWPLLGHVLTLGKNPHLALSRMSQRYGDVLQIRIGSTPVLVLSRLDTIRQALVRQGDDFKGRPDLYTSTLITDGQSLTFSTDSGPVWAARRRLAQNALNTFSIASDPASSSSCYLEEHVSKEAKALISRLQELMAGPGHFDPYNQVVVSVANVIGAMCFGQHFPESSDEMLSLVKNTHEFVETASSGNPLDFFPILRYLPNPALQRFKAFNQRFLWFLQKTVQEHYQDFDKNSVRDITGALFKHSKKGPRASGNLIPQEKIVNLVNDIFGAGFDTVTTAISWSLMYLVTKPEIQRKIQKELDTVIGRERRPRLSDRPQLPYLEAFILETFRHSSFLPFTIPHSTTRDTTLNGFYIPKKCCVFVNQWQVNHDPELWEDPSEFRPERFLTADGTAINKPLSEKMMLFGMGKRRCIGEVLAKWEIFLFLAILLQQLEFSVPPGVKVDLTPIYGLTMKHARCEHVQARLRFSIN
Cytochrome P450 2D6 (Homo sapiens), sequence (P10635 whole entry, looked up): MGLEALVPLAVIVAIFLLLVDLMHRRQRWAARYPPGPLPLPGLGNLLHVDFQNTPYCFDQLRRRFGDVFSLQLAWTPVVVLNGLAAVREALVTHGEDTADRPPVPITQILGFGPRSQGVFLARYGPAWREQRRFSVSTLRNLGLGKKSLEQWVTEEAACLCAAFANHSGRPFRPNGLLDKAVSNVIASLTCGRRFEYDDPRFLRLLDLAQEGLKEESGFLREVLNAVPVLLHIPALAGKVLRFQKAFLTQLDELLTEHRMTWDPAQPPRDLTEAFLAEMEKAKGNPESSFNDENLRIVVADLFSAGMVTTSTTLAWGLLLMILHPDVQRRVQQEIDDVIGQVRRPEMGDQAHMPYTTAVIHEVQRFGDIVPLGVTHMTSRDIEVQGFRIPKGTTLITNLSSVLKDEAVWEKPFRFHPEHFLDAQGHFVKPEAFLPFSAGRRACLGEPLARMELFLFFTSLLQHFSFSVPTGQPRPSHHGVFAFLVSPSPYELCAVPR
Voltage-gated inwardly rectifying potassium channel KCNH2 (Homo sapiens), sequence (Q12809 whole entry, looked up): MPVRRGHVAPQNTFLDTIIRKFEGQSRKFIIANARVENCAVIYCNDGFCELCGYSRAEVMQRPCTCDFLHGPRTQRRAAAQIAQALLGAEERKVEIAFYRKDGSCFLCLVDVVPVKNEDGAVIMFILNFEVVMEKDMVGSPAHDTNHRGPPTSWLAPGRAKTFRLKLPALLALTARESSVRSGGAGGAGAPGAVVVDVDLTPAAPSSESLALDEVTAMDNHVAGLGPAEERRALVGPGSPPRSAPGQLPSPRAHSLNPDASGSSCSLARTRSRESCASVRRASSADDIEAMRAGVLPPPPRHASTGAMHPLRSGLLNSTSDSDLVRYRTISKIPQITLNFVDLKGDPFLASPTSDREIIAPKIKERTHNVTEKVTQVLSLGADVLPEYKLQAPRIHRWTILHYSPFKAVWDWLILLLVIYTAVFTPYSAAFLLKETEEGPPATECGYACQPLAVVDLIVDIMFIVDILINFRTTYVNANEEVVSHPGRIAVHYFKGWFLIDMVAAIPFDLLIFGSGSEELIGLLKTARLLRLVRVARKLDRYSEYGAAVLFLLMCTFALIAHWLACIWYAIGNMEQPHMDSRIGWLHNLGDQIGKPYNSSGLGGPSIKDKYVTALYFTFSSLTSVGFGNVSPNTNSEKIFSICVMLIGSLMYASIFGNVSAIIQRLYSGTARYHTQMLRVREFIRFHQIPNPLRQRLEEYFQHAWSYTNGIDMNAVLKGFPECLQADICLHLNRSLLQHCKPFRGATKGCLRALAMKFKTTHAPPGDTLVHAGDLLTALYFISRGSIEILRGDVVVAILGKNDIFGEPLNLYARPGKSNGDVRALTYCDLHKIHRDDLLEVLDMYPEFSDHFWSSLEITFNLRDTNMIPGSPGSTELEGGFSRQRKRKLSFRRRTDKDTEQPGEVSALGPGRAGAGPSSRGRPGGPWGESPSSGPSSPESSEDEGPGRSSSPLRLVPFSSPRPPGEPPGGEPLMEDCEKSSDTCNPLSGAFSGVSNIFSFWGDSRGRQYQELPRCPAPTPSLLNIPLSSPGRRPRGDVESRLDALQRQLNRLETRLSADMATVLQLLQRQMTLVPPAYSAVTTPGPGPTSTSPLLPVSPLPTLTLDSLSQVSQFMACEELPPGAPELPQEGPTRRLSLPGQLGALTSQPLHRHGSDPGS

Regarding `COc1nc(N)nc2c1ncn2[C@@H]1O[C@H](CO)[C@@H](O)[C@@H]1O`, the Potency result in assay [1], in assay [2], in assay [3], in assay [5] and in assay [6] was “inactive” in each case. In addition, the Potency in assay [4] is 24.5 µM (active).
In the case of `CCOC(=O)c1cccc(N)c1`, the Potency result in assay [1], in assay [2], in assay [3], in assay [5] and in assay [6] was “inactive” throughout. Also, the Potency in assay [4] is 5.75 µM (active).
In the case of `CC[N+](C)(C)c1cccc(O)c1`, the Potency entry in assay [1], in assay [2], in assay [3], in assay [4], in assay [5] and in assay [6] was “inactive” each time.
Turning to `Cc1cnc(NS(=O)(=O)c2ccc(N)cc2)nc1`, the Potency result in assay [1], in assay [2], in assay [3], in assay [4], in assay [5] and in assay [6] was “inactive” each time.
On to `CC(C)(C)NCCNC(C)(C)C`, for which the Potency result in assay [1], in assay [3], in assay [4], in assay [5] and in assay [6] was “inactive” in each case. Moreover, the Potency in assay [2] was 35.6 µM (active).
Turning to `CCC(C)C1CCCCC1=O` (centres undefined), the Potency result in assay [1], in assay [2], in assay [3], in assay [4], in assay [5] and in assay [6] was “inactive” in each case.
For the molecule `COc1ccc2c(c1)CCCC2=O`, the Potency entry in assay [1], in assay [2], in assay [3], in assay [5] and in assay [6] was “inactive” throughout. In addition, the Potency in assay [4] is 13.8 µM (active).
Consider `O=c1cc(-c2ccccc2)oc2ccccc12`, for which the Potency result in assay [1], in assay [5] and in assay [6] was “inactive” each time. The Potency in assay [2] was 31.7 µM (active) and 7.92 µM (active); in assay [3], 17.8 µM (active) and 15.4 µM (active); in assay [4], 317 nM (active) and 477 nM (active).
As for `Cc1c(NC(C)C)c(=O)n(-c2ccccc2)n1C`, the Potency entry in assay [1], in assay [2], in assay [3], in assay [5] and in assay [6] was “inactive” in each case. Moreover, the Potency in assay [4] was 28.8 µM (active).
For the molecule `O=C(O)CNC(=O)c1ccc([N+](=O)[O-])cc1`, the Potency entry in assay [1], in assay [2], in assay [3], in assay [4], in assay [5] and in assay [6] was “inactive” each time.
`CCOC(=O)CCC(C)=O`: the Potency result in assay [1], in assay [2], in assay [3], in assay [4], in assay [5] and in assay [6] was “inactive” each time.
As to `Cc1cccc(C)c1NC(=O)C(C)N` (centres undefined), the Potency result in assay [1], in assay [2], in assay [3], in assay [4] and in assay [5] was “inactive” in each case.
Turning to `C=CCS(=O)(=O)O`, the Potency result in assay [1], in assay [2], in assay [3], in assay [4], in assay [5] and in assay [6] was “inactive” in each case.
As to `NS(=O)(=O)c1ccc(C(=O)O)cc1`, the Potency entry in assay [1], in assay [2], in assay [3], in assay [4], in assay [5] and in assay [6] was “inactive” throughout.
As for `CN1CCC(=C2c3ccccc3CC(=O)c3sccc32)CC1`, the Potency in assay [1] was 2.45 µM (active); in assay [2] it was 34.7 µM (active). Further, the Potency entry in assay [3], in assay [4], in assay [5] and in assay [6] was “inactive” throughout.
Regarding `O=c1[nH]c(=O)n([C@H]2C[C@H](O)[C@@H](CO)O2)cc1I`, the Potency result in assay [1], in assay [2], in assay [3], in assay [4], in assay [5] and in assay [6] was “inactive” each time.
Turning to `NC(=O)c1ccc(N)cc1`, the Potency result in assay [1], in assay [2], in assay [3], in assay [4], in assay [5] and in assay [6] was “inactive” each time.
Consider `CC1=CC(C)C(C=O)CC1` (centres undefined), for which the Potency entry in assay [1], in assay [2], in assay [3], in assay [4], in assay [5] and in assay [6] was “inactive” in each case.
Take `N=C(N)c1ccc2cc(OC(=O)c3ccc(N=C(N)N)cc3)ccc2c1`: the Potency result in assay [1], in assay [2], in assay [3], in assay [4], in assay [5] and in assay [6] was “inactive” in each case.
As to `CCN1CCC[C@H]1CNC(=O)c1cc(S(N)(=O)=O)ccc1OC`, the Potency in assay [1] is 15.5 µM (active). In addition, the Potency entry in assay [2], in assay [3], in assay [4], in assay [5] and in assay [6] was “inactive” each time.
Consider `Cn1cc(S(C)=O)c(=O)c2ccc(F)cc21` (centres undefined), for which the Potency entry in assay [1], in assay [2], in assay [3], in assay [4], in assay [5] and in assay [6] was “inactive” in each case.
`CN(C)CCCSc1ccccc1NC(=O)/C=C/c1ccccc1`: the Potency was 0.389 µM (active) in assay [1] and 38.9 µM (active) in assay [2]. Also, the Potency entry in assay [3], in assay [4], in assay [5] and in assay [6] was “inactive” each time.
As to `CCOC(=O)C(=O)OCC`, the Potency in assay [1] was 31.7 µM (active). Besides, the Potency result in assay [2], in assay [3], in assay [4], in assay [5] and in assay [6] was “inactive” each time.
For the molecule `CCCCCCCCCCCCCCCCC`, the Potency entry in assay [1], in assay [2], in assay [3] and in assay [5] was “inactive” throughout. In addition, the Potency in assay [4] was 12.6 µM (active).
On to `O=S(O)CO`, for which the Potency entry in assay [1], in assay [2], in assay [3], in assay [4] and in assay [5] was “inactive” in each case.
With `CC(C)(C)c1nnc(NS(=O)(=O)c2ccccc2)s1`, the Potency entry in assay [1], in assay [2], in assay [4], in assay [5] and in assay [6] was “inactive” throughout. Besides, the Potency in assay [3] was 27.5 µM (active).
Consider `COc1c(N2C[C@@H]3CCCN[C@@H]3C2)c(F)cc2c(=O)c(C(=O)O)cn(C3CC3)c12`, for which the Potency entry in assay [1], in assay [2], in assay [3], in assay [4], in assay [5] and in assay [6] was “inactive” each time.
With `N[C@@H](C(=O)N[C@@H]1C(=O)N2C(C(=O)O)=C(Cl)CS[C@H]12)c1ccccc1`, the activity change, negative = inhibition was -15.8% [at 10.5 µM] in assay [1]; 33.2% [at 10.5 µM] in assay [2]; -2.01% [at 10.5 µM] in assay [3]; 7.47% [at 10.5 µM] in assay [4]; -6.12% [at 6.97 µM] in assay [5]; -15.7% [at 10.5 µM] in assay [6].
Consider `CC(C)OC(=O)c1ccccc1`, for which the Potency result in assay [1], in assay [2], in assay [3], in assay [4], in assay [5] and in assay [6] was “inactive” throughout.
As to `CC(=O)N(CC(O)CO)c1c(I)c(C(=O)NCCO)c(I)c(C(=O)NCC(O)CO)c1I` (centres undefined), the Potency result in assay [1], in assay [2], in assay [3], in assay [4], in assay [5] and in assay [6] was “inactive” in each case.
As to `C=C(C)CS(=O)(=O)O`, the Potency entry in assay [1], in assay [2], in assay [3], in assay [5] and in assay [6] was “inactive” in each case. Moreover, the Potency in assay [4] is 35.6 µM (active).
As to `O=C(O)CCCc1ccccc1`, the Potency result in assay [1], in assay [2], in assay [3], in assay [4], in assay [5] and in assay [6] was “inactive” throughout.
